# Reference: PubChem BioAssay (NCI)
# About 83,000 compounds went through this panel and 20% of them were active in at least one assay; those are over-represented in the sample as a whole.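 Results are percent growth after 48 hours of single-concentration exposure. 100 means growth as in untreated cells, lower positive values show inhibition; negative values down to -100 show cell death.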 Unmarked numbers belong to inactive results. Calls of active or inactive are those of the source. The calls were made as follows: active = growth percent below 10; inactive = the rest.
# Experiments:
# Experiment in all cases: NCI-60 one-dose screen, 48 h (100 = growth as untreated, 0 = no growth, -100 = all killed)
# Settings in all cases: 10 µM unless noted
# NCI-H23 lung = test system: NCI-H23 lung
# NCI-H226 lung = test system: NCI-H226 lung
# NCI-H322M lung = test system: NCI-H322M lung
# HOP-62 NSCLC = test system: HOP-62 NSCLC
# NCI-H460 lung = test system: NCI-H460 lung
# HOP-92 NSCLC = test system: HOP-92 NSCLC
# NCI-H522 lung = test system: NCI-H522 lung
# A549/ATCC NSCLC = test system: A549/ATCC NSCLC
# 786-0 renal = test system: 786-0 renal
# COLO 205 colon = test system: COLO 205 colon
# DU-145 prostate = test system: DU-145 prostate
# K-562 leukemia = test system: K-562 leukemia
# MALME-3M melanoma = test system: MALME-3M melanoma
# MDA-MB-231 breast = test system: MDA-MB-231 breast
# RXF 393 renal = test system: RXF 393 renal
# SF-268 CNS = test system: SF-268 CNS
# SF-295 CNS = test system: SF-295 CNS
# SF-539 CNS = test system: SF-539 CNS
# UACC-257 melanoma = test system: UACC-257 melanoma
# M14 melanoma = test system: M14 melanoma
SMILES,growth (NCI-H23 lung),growth (NCI-H226 lung),growth (NCI-H322M lung),growth (HOP-62 NSCLC),growth (NCI-H460 lung),growth (HOP-92 NSCLC),growth (NCI-H522 lung),growth (A549/ATCC NSCLC),growth (786-0 renal),growth (COLO 205 colon),growth (DU-145 prostate),growth (K-562 leukemia),growth (MALME-3M melanoma),growth (MDA-MB-231 breast),growth (RXF 393 renal),growth (SF-268 CNS),growth (SF-295 CNS),growth (SF-539 CNS),growth (UACC-257 melanoma),growth (M14 melanoma)
CCC1CN1CCCCN1CC1CC (stereo not given),104%,98.3%,96.7%,113%,113%,116%,95.6%,104%,104%,112%,108%,114%,91.6%,96.7%,105%,103%,95.3%,100%,97%,98%
Fc1cccc(NCOOC2(OOCNc3cccc(F)c3)CCCCC2)c1,81.9%,112%,98.6%,90.6%,104%,87.3%,74.9%,89.6%,85%,118%,98.6%,41.3%,101%,103%,108%,93%,94.3%,91.2%,88.7%,91.6%
C[C@@]12CC=C3c4nc(Nc5cccc(O)c5)sc4CC[C@]3(C)[C@H]1CC[C@]1(C)C(=O)CC[C@@H]21,63.7%,94.5%,72.8%,27.5%,43.9%,64.3%,-56.4% (active),55.4%,-0.522% (active),34.4%,12.7%,4.81% (active),35.3%,39.5%,-6.67% (active),43.1%,-47.7% (active),-41.8% (active),79.6%,54.8%
CCCC[C@H](NC(=O)[C@H]1CCCN1C)C(=O)N(C)[C@H](C[C@@H](OC(C)=O)c1nc(C(=O)N[C@@H](Cc2ccccc2)C[C@H](C)C(=O)OCC)cs1)C(C)C,24.4%,37.2%,33.3%,21.8%,7.53% (active),7.16% (active),-12.1% (active),8.16% (active),3.94% (active),-66.7% (active),12.8%,9.85% (active),49.5%,3.51% (active),25.3%,25.8%,13.3%,0.375% (active),46.1%,-12% (active)
CC12CCC3C(C=CC4=C(N)C(=O)CCC43C)C1CCC2=O (stereo not given),74.1%,96.3%,88.4%,112%,83.8%,61.9%,76.6%,103%,89.3%,121%,62.4%,-26.9% (active),70.8%,101%,95.2%,89%,105%,82.8%,86.7%,79.5%
C=CC[PH+](c1ccccc1)c1ccccc1.C=CC[PH+](c1ccccc1)c1ccccc1.[Cl][Pt][Cl],58.8%,73.9%,101%,95.8%,91.9%,16%,9.41% (active),88.2%,49.7%,22.2%,71.7%,0.456% (active),-26.4% (active),41.8%,-16.6% (active),95.5%,89.8%,68%,80%,51.9%
Oc1ccc2c3c1OC1[C@@H](O)CC[C@@]4(O)[C@@H](C2)N(CC2CCC2)CC[C@]314 (stereo not given in full),104%,99.1%,97.7%,107%,115%,86.8%,86.3%,98.9%,96.6%,113%,113%,94.7%,92.5%,114%,97.7%,105%,102%,103%,97.6%,103%
CC(=O)O[C@H](C[C@H](C(C)C)N(C)C(=O)[C@@H](NC(=O)[C@H]1CCCCN1C)C(C)C)c1nc(C(=O)N[C@@H](Cc2ccccc2)C[C@H](C)C(=O)O)c(C(C)C)s1,22.9%,58.9%,35.8%,20%,6.51% (active),51.5%,-21.1% (active),8.67% (active),16%,-60% (active),-0.791% (active),6.34% (active),64.9%,12.9%,44.1%,27.7%,-0.193% (active),-10.7% (active),41.5%,4.52% (active)
COC(=O)CC[C@H](Cc1ccccc1)NC(=O)c1csc([C@@H](C[C@H](C(C)C)N(C)C(=O)[C@@H](NC(=O)[C@H]2CCCCN2C)C(C)C)OC(C)=O)n1,51%,83%,51%,52.7%,21.7%,-1.54% (active),9.28% (active),40.4%,34.8%,-49.7% (active),39.1%,24.4%,74.2%,36.8%,69.6%,26.6%,32%,9.4% (active),66.6%,20.2%
CC[C@H](C)[C@@H]([C@@H](CC(=O)N1CCC[C@H]1[C@H](OC)[C@@H](C)C(=O)N[C@H](C)[C@@H](O)c1ccccc1)OC)N(C)C(=O)[C@@H](NC(=O)[C@@H](NC)C(C)C)C(C)C,27.9%,66.9%,50.8%,25.8%,9.17% (active),11.5%,-36.1% (active),21.4%,21.2%,-72.1% (active),10.5%,11%,55.6%,16.9%,46%,39%,10.8%,-13.9% (active),65.7%,1.24% (active)
CC(=O)O[C@H](C[C@H](C(C)C)N(C)C(=O)[C@@H](NC(=O)[C@H]1CCCCN1C)C(C)(C)C)c1nc(C(=O)N[C@@H](Cc2ccccc2)C[C@H](C)C(=O)O)cs1,37.8%,61.4%,41.8%,19.7%,4.25% (active),35.3%,-24.7% (active),9.66% (active),11.1%,-59.1% (active),0.642% (active),5.51% (active),66.7%,6.25% (active),39.5%,24.1%,-0.638% (active),-10.9% (active),47%,3.36% (active)
CCC1CC(O)c2c(O)c3c(c(O)c2C1O)C(=O)c1cccc(O)c1C3=O (stereo not given) (tested in a mixture with another compound),-75.9% (active),-9.01% (active),-16.4% (active),-62.2% (active),-53.6% (active),-29.3% (active),-47.9% (active),-23.2% (active),-31% (active),-46.4% (active),-1.28% (active),-44.1% (active),-92.3% (active),-18.8% (active),-27% (active),-24% (active),-24% (active),-64.5% (active),-25.3% (active),-97.1% (active)
CCCCCCCCC(CO)NCCc1ccccc1 (stereo not given),105%,98.6%,88.8%,98%,102%,77.9%,73.7%,83.7%,102%,107%,102%,80.7%,109%,93.1%,136%,99.7%,98.1%,115%,85.7%,92.5%
O=C(CC1(O)C(=O)N(Cc2ccccc2)c2ccc(Br)cc21)c1ccc(C(=O)NCC2CCC3(CC2)OOC2(CCCCC2)OO3)cc1 (stereo not given),-74.3% (active),-33% (active),73.9%,-55.6% (active),-41% (active),-74.1% (active),2.53% (active),-61.1% (active),-70.7% (active),-49.5% (active),-98.8% (active),-5.58% (active),-68.1% (active),-73.9% (active),-76.5% (active),-1.12% (active),29.3%,-85.1% (active),57%,41.9%
Fc1ccc2c(c1)c(-c1nc(-c3c[nH]c4ncccc34)cs1)cn2CCCCN1CCCCC1,-75.9% (active),-7.3% (active),-47.9% (active),-89.5% (active),-80% (active),-52.8% (active),-87.2% (active),-87.7% (active),-93.7% (active),-89.6% (active),-93.1% (active),-74.1% (active),-73% (active),-88.4% (active),-73.1% (active),-77.5% (active),-60.7% (active),-82.4% (active),-87.2% (active),-88.5% (active)
